From PubChem BioAssay
Activity calls are given as the source filed them. Unless noted, how the calls were made is not given here.

Tests used:
[1] = system: Wnt5a (protein binding on small-molecule microarray); test: small molecules binding Wnt5a protein – biophysical, small-molecule microarray, 635/667 nm fluorescence, primary screen (AID 1142); settings: 635 nm fluorescence, higher = more signal;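 further: fluorescence read at 667 nm with signal to noise per printed feature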
[2] = ATP-based viability of Huh7 replicon cells – cell-based, CellTiter-Glo luminescence, basal, 48 h, cytotoxicity control for HCV replication inhibitor project, primary screen (AID 1143); settings: higher = more signal, called active from +8 up or from −8 down;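 further: Huh7 hepatoma cells carrying a hepatitis C replication reporter with no stimulus; test concentration not given here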
[3] = Pseudomonas biofilm growth suppression – PAO1 strain, BacTiter-Glo luminescence, LB-PBS, primary screen (AID 1144); settings: P. aeruginosa PAO1 biofilm, 12 h, higher = more signal
[4] = basal CRE-LacZ reporter activity in PC12 – cell-based, unstimulated, primary screen (AID 1145); settings: no forskolin, luminescence, 4.5 h, higher = more signal, called active from +8 up or from −8 down
[5] = forskolin-driven CRE-LacZ activity in PC12 – cell-based, CRE-LacZ reporter, forskolin-stimulated, primary screen (AID 1146); settings: luminescence, 4.5 h, higher = more signal, called active from +8 up or from −8 down;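 further: PC12 cells with 6xCRE LacZ reporter stimulated by forskolin 10 µM; beta-galactosidase reporter signal reflecting CREB driven transcription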
[6] = biological target: Streptavidin (Streptomyces avidinii) (UniProt P22629); test: compounds binding control protein streptavidin – biophysical, small-molecule microarray, 635/667 nm fluorescence, artefact control for SMM compound annotation, primary screen (AID 1147); settings: higher = more signal;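 further: signal reflects streptavidin binding to arrayed compounds as a control protein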
[7] = probe aInhba binding on compound microarray – biochemical, small-molecule microarray, 635/667 nm fluorescence, primary screen (AID 1148); settings: higher = more signal;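 further: score merges 667nm spot fluorescence with signal-to-noise for antibody binding to printed compounds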
Torsin-1A (Homo sapiens) [8] = biological target: Torsin-1A (Homo sapiens) (UniProt O14656); test: TOR1A wild-type binding on microarray – cell lysate, small-molecule microarray, lysate, 635/667 nm, primary screen (AID 1149); settings: COS7 hTOR1A-WT lysate, 635 nm fluorescence, higher = more signal
Torsin-1A (Homo sapiens) [9] = biological target: Torsin-1A (Homo sapiens) (UniProt O14656); test: torsin A mutant lysate binding on microarrays – cell lysate, small-molecule microarray, COS7 lysate, 635/667 nm fluorescence, primary screen (AID 1150); settings: COS7 hTOR1A mutant lysate, 635 nm fluorescence, higher = more signal;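 further: score pools 667 nm emission and signal to noise measuring lysate protein binding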
[10] = system: Sonic hedgehog protein (Shh); test: Sonic hedgehog microarray binding compounds – biochemical, small-molecule microarray, 635/667 nm fluorescence, primary screen (AID 1151); settings: 635 nm fluorescence, higher = more signal;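 further: Shh protein binding to compounds spotted on small-molecule microarray slides; score combines spot fluorescence intensity with signal-to-noise across triplicate slides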
[11] = optical density shifts of acrAB sulA E. coli – strain DRC41, OD650, 48 h, E. coli filamentation inducer project, primary screen (AID 1152); settings: higher = more signal, called active from +8 up or from −8 down;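 further: E. coli MC1000 strain DRC41 lacking acrAB efflux pump and sulA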
[12] = probe aLefty1 binding on compound microarray – biochemical, small-molecule microarray, 635/667 nm fluorescence, primary screen (AID 1153); settings: higher = more signal;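 further: score merges spot fluorescence with signal-to-noise ratio from the scanned slide images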
[13] = plasmodial surface anion channel blockers, osmotic lysis – cell-based, P. falciparum Indochina, OD700, 1 h, primary screen (AID 1154); settings: P. falciparum Indochina infected RBC osmotic lysis, higher = more signal, called active from +8 up or from −8 down
[14] = plasmodial surface anion channel blockers, osmotic lysis – cell-based, P. falciparum Indochina, OD700, 2 h, primary screen (AID 1155);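 further: lysis reports solute entry through the parasite surface anion channel PSAC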; settings: P. falciparum Indochina infected erythrocytes, higher = more signal, called active from +8 up or from −8 down
[15] = changes in parasitized red cell lysis, either direction – P. falciparum Indochina, OD700, 3 h, PSAC antagonist project, primary screen (AID 1156); settings: P. falciparum-infected erythrocytes, osmotic lysis, higher = more signal, called active from +8 up or from −8 down
[16] = plasmodial surface anion channel blockers, osmotic lysis – cell-based, P. falciparum Indochina, OD700, 18 h, primary screen (AID 1157); settings: P. falciparum Indochina infected erythrocytes, osmotic lysis OD700, 18 h; higher = more signal, called active from +8 up or from −8 down
[17] = S6 kinase pathway phospho-S6 level changes – cell-based, A549, cytoblot, luminescence, serum-stimulated, primary screen (AID 1158); settings: 5 h, higher = more signal;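 further: serum-stimulated A549 lung adenocarcinoma cells; signal is phosphorylated S6 detected by cytoblot immunostaining with HRP secondary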
[18] = biological target: NADPH oxidase 2 (Homo sapiens) (UniProt P04839); test: compounds shifting NOX2 Amplex Red fluorescence – cell-based, HEK293-NOX2, PMA-stimulated, NOX inhibitor project, primary screen (AID 1159); settings: 45 min, higher = more signal, called active from +8 up or from −8 down; further: test concentration not given here
[19] = biological target: NADPH oxidase 4 (Homo sapiens) (UniProt Q9NPH5); test: compounds shifting NOX4 Amplex Red fluorescence – cell-based, HEK293-NOX4, tetracycline-induced, NOX inhibitor project, primary screen (AID 1160); settings: HEK293-NOX4, Amplex Red H2O2 fluorescence, 45 min; higher = more signal, called active from +8 up or from −8 down
[20] = biological target: NADPH oxidase 5 (Homo sapiens) (UniProt Q96PH1); test: compounds shifting NOX5 Amplex Red fluorescence – cell-based, HEK293-NOX5, NOX inhibitor project, primary screen (AID 1161); settings: HEK293-NOX5, ionomycin, 45 min, higher = more signal
NADPH oxidase 5 (Homo sapiens), sequence (Q96PH1 whole entry, looked up): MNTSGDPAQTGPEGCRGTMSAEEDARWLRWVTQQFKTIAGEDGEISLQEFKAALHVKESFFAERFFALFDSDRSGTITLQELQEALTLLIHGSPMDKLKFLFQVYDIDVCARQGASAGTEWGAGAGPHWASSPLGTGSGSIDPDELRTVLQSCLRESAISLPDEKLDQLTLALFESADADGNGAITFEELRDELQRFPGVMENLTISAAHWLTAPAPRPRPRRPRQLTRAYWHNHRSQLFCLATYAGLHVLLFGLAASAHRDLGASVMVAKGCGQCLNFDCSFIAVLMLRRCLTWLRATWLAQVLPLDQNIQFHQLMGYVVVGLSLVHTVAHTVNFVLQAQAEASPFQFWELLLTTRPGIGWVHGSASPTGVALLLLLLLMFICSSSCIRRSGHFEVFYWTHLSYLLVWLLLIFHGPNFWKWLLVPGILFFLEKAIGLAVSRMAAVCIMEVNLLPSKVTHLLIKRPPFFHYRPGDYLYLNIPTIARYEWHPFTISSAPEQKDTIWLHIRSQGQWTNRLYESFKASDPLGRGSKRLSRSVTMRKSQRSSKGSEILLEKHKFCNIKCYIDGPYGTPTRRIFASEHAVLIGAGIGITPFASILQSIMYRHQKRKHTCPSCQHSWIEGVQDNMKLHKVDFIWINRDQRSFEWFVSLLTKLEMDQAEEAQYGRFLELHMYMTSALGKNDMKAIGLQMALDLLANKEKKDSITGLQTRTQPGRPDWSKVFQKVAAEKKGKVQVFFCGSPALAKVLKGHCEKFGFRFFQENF

Torsin-1A (Homo sapiens), sequence (O14656 whole entry, looked up): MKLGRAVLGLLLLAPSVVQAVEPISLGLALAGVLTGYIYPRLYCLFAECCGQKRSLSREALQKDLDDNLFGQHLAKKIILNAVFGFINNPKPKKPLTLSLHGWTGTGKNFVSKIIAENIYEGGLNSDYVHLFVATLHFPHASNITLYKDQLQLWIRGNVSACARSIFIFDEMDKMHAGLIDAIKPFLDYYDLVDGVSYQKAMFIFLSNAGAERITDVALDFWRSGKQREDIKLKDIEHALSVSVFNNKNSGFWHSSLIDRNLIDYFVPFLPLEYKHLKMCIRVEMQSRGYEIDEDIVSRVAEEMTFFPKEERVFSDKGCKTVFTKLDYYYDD
NADPH oxidase 4 (Homo sapiens), sequence (Q9NPH5 whole entry, looked up): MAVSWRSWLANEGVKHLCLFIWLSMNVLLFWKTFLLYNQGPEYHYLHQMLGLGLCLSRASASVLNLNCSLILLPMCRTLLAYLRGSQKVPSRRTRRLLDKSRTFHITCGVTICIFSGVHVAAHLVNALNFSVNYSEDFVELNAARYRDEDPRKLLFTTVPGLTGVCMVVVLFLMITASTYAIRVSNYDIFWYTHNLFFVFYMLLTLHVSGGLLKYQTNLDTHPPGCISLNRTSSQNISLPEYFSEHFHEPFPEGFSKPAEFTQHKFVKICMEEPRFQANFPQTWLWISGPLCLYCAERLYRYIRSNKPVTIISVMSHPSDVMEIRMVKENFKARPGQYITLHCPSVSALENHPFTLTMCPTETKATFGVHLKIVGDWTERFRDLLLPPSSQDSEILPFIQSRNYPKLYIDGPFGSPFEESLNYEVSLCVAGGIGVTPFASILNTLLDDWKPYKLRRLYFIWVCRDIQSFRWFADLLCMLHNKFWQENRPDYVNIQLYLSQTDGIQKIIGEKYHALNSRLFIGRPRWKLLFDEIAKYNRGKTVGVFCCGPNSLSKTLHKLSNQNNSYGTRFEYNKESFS
Streptavidin (Streptomyces avidinii), sequence (P22629 whole entry, looked up): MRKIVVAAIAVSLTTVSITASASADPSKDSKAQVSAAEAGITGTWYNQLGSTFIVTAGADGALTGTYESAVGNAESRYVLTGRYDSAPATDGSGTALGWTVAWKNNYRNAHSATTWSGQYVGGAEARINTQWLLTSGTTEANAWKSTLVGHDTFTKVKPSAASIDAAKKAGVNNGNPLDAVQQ
NADPH oxidase 2 (Homo sapiens), sequence (P04839 whole entry, looked up): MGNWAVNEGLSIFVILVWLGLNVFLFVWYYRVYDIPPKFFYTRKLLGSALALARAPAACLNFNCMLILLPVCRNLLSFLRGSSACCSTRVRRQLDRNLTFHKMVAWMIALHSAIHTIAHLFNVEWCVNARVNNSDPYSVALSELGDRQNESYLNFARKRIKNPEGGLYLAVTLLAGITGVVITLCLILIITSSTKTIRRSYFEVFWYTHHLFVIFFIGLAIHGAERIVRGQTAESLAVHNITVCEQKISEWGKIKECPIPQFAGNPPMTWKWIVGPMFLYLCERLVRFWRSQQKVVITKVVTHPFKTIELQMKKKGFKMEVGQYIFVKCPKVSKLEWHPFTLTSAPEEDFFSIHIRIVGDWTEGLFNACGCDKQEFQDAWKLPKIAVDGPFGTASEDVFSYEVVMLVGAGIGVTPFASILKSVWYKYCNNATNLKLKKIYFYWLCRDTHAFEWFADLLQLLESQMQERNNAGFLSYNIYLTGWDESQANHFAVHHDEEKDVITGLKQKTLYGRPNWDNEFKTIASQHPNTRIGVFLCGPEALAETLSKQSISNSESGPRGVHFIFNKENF

CN(C)C(=O)[C@@]1(Cc2ccccc2)COC(c2ccc(OCCCO)cc2)=N1
composite z-score [1]: -0.243 | z-score [2]: -2.58 (inactive) | z-score [3]: 0.59 (inactive) | z-score [4]: 1.74 (inactive) | z-score [5]: -1.3 (inactive) | composite z-score [6]: 0.142 | composite z-score [7]: -0.661 | composite z-score (Torsin-1A (Homo sapiens) [8]): 0.0565 | composite z-score (Torsin-1A (Homo sapiens) [9]): -0.22 | composite z-score [10]: -0.618 | z-score [11]: 1.54 (inactive) | composite z-score [12]: -0.57 | z-score [13]: 20.9 (active) | z-score [14]: 3.73 (inactive) | z-score [15]: 2.46 (inactive) | z-score [16]: 1.09 (inactive) | z-score [17]: 0.0912 | z-score [18]: -1.26 (inactive) | z-score [19]: 0.108 (inactive) | z-score [20]: -1.21

Cc1nc2cc(Br)ccc2c(=O)n1Cc1cccc(O)c1
composite z-score [1]: 0.59 | z-score [2]: 0.267 (inactive) | z-score [3]: -0.0703 (inactive) | z-score [4]: -1.11 (inactive) | z-score [5]: -0.978 (inactive) | composite z-score [6]: 0.57 | composite z-score [7]: -0.0567 | composite z-score (Torsin-1A (Homo sapiens) [8]): 0.995 | composite z-score (Torsin-1A (Homo sapiens) [9]): 0.407 | composite z-score [10]: 1.29 | z-score [11]: 0.685 (inactive) | composite z-score [12]: -0.216 | z-score [13]: 0.73 (inactive) | z-score [14]: 0.368 (inactive) | z-score [15]: 0.136 (inactive) | z-score [16]: 0.377 (inactive) | z-score [17]: -0.257 | z-score [18]: -0.763 (inactive) | z-score [19]: -0.191 (inactive) | z-score [20]: -0.302

COc1ccc([Si](C)(C)[C@@H]2[C@@H](CCn3cc([C@H](O)c4ccccc4)nn3)O[C@]3(C(=O)N(c4ccccc4)c4ccccc43)[C@H]2C)cc1
composite z-score [1]: -0.0872 | z-score [2]: -6.24 (inactive) | z-score [3]: 0.506 (inactive) | z-score [4]: 1.6 (inactive) | z-score [5]: -0.897 (inactive) | composite z-score [6]: -0.238 | composite z-score [7]: -0.22 | composite z-score (Torsin-1A (Homo sapiens) [8]): 0.511 | composite z-score (Torsin-1A (Homo sapiens) [9]): 0.283 | composite z-score [10]: 0.618 | z-score [11]: 0.424 (inactive) | composite z-score [12]: -0.348 | z-score [13]: 3.15 (inactive) | z-score [14]: -1.51 (inactive) | z-score [15]: 3.03 (inactive) | z-score [16]: -1.63 (inactive) | z-score [17]: 0.751 | z-score [18]: -0.0239 (inactive) | z-score [19]: 0.276 (inactive) | z-score [20]: 0.506

CC(C)C(=C=CC[C@@H](O)c1cccc(OCCO)c1)C[C@@H](O)COCc1ccccc1
composite z-score [1]: 0.139 | z-score [2]: -2.36 (inactive) | z-score [3]: 0.232 (inactive) | z-score [4]: 7.66 (inactive) | z-score [5]: -1 (inactive) | composite z-score [6]: -0.506 | composite z-score [7]: -0.165 | composite z-score (Torsin-1A (Homo sapiens) [8]): -0.134 | composite z-score (Torsin-1A (Homo sapiens) [9]): -0.377 | composite z-score [10]: 1.06 | z-score [11]: 1.74 (inactive) | composite z-score [12]: -0.504 | z-score [13]: 12.8 (active) | z-score [14]: -0.6 (inactive) | z-score [15]: 1.76 (inactive) | z-score [16]: -2.05 (inactive) | z-score [17]: 3.5 | z-score [18]: -1.19 (inactive) | z-score [19]: -1.2 (inactive) | z-score [20]: -2.4

COc1ccc(C(O)C2C=CC3C(=O)N(c4ccccc4)C(=O)C3N2Nc2ccccc2F)cc1 (stereo not given)
composite z-score [1]: 0.0178 | z-score [2]: -0.0475 (inactive) | z-score [3]: -0.749 (inactive) | z-score [4]: -0.228 (inactive) | z-score [5]: 0.604 (inactive) | composite z-score [6]: 0.316 | composite z-score [7]: 1.52 | composite z-score (Torsin-1A (Homo sapiens) [8]): 0.216 | composite z-score (Torsin-1A (Homo sapiens) [9]): 0.732 | composite z-score [10]: 0.379 | z-score [11]: -1.19 (inactive) | composite z-score [12]: 0.167 | z-score [13]: 4.67 (inactive) | z-score [14]: 1.33 (inactive) | z-score [15]: 0.0183 (inactive) | z-score [16]: 0.635 (inactive) | z-score [17]: -0.331 | z-score [18]: -1.34 (inactive) | z-score [19]: -3.63 (inactive) | z-score [20]: -1.7
